Rows were chosen to be rich in hits. Some 2.3% of all compounds tested hit in one or more screens of this group.
TRPV1 ag: human TRPV1 agonism. Q8NER1. TRPV1-expressing cells, Fluo-8 calcium influx, agonist mode. activation, % at 8.33 µM. 0.19% of 320,000 active; in the data active = activation above about 80%; inconclusive = between about 30% and that limit; note: 0% is about no effect
Target sequence (Q8NER1 whole entry, looked up): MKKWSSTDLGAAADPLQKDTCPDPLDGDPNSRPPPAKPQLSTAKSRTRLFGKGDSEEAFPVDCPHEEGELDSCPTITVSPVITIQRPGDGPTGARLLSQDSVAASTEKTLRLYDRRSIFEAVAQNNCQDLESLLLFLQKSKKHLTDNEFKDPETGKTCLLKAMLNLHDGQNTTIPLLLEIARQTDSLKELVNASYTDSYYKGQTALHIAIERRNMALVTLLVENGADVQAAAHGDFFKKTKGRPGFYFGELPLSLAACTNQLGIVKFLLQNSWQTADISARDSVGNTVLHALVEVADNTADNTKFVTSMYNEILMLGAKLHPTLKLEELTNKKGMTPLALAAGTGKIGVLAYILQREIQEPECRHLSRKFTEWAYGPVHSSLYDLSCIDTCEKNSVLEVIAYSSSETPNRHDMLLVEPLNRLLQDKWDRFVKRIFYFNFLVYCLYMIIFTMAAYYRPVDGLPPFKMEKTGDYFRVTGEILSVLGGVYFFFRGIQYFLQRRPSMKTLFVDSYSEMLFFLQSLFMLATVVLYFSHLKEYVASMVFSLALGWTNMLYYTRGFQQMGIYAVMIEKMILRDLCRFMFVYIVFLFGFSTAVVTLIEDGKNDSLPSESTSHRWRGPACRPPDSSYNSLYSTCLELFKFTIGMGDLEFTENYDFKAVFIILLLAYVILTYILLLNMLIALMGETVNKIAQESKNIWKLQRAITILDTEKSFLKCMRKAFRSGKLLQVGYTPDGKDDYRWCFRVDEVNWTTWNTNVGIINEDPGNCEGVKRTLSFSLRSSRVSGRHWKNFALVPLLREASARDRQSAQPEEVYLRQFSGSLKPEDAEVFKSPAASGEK
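Cells expressing TRPV1 were dye-loaded with Fluo-8 and read kinetically: 10 s baseline, 3 min after compound (agonist portion), then 2 min after EC20 capsaicin (allosteric enhancer portion). Calcium-bound dye fluorescence at 480/520 nm.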
ELG1 repair inh: blocks ELG1-dependent DNA repair in HEK293T cells; HEK293T ELG1-luciferase reporter, luminescence, 16 h; DNA damage induced by 5-fluorouridine; Potency, µM (highest dose often 46.1 µM), inactives show at the highest dose activity change, negative = inhibition, usual class: inhibitors; 2.3% of 330,000 active; AID 504467; note: potency is the fitted concentration of half-maximal effect; % is set by controls: 0 for no effect and ±100 for the full control effect; nearly all actives have a fitted effect of over 55% in size
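5-Fluorouridine DNA damage + compound/DMSO, 2,000 cells/well, 16 h, 37 °C/5% CO2. ONE-Glo, 30 min RT, luminescence. Readout = decrease in reporter signal.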
FUS yeast rescue: FUS proteinopathy suppression in yeast | 0.24% of 390,000 active | S. cerevisiae FUS-expressing, growth rescue, OD600, 24 h | Potency, µM (top dose mostly 76.6 µM), hits mostly activators;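 note: potency is the fitted concentration of half-maximal effect; plate controls were DMSO vehicle for no effect and reference control for full effect; nearly all actives have a fitted effect of over 55% in size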
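Galactose (2%) drives FUS expression in yeast precultured in raffinose; seeding density OD 0.005. Test compounds incubated 24hr at 30C and 99% humidity before absorbance at 600 nm was measured.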
Giardia killer: Giardia lamblia killing; Giardia lamblia trophozoite viability; activity change, % at 7.66 µM, hits read low; 0.15% of 340,000 active; AID 540267; in the data active = activity change below about -80%; inconclusive = between about -30% and that limit;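 note: parasites exposed to compound for two days anaerobically before the ATP read; % is set by controls: 0 for no effect and ±100 for the full control effect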
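Luminescence from cellular ATP indicates surviving trophozoites (100 cells/well) following 48 hrs anaerobic compound treatment at 37 deg C; signal develops 15-30 min at room temperature.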
TRPV1 PAM: human TRPV1 potentiation | AID 540277 | TRPV1-expressing cells, Fluo-8 calcium influx, capsaicin EC20 potentiation | 0.02% of 320,000 active | Q8NER1 | potentiation, % at 8.33 µM; in the data active = potentiation above about 80%; inconclusive = between about 30% and that limit; note: 0% is about no effect
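Cells expressing TRPV1 were dye-loaded with Fluo-8 and read kinetically: 10 s baseline, 3 min after compound (agonist portion), then 2 min after EC20 capsaicin (allosteric enhancer portion). Calcium-bound dye fluorescence at 480/520 nm.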
* = called active by the depositor; i = inactive; u = inconclusive; x = no result shown. Unless noted, calls come from the whole dose curve; as a rule, active = well fitted curve in the direction sought with a large enough effect; inconclusive = small, poorly fitted or top-dose-only effect, or another doubt; inactive = no such curve, though single readings can be large; an effect the other way counts as inactive or inconclusive.

SMILES | TRPV1 ag | ELG1 repair inh | FUS yeast rescue | Giardia killer | TRPV1 PAM
Cc1ccc(NC(=O)C(Cc2ccccc2)NS(=O)(=O)c2ccc3c(c2)oc(=O)n3C)cc1F (stereo not drawn) | x | x | i | x | x
Cc1nn(-c2ccccc2)c2sc(C(=O)NCCc3ccccc3)cc12 | x | x | i | x | x
Cc1cc(S(=O)(=O)N2CCC(NC(=O)C34CC5CC(CC(C5)C3)C4)CC2)ccc1-n1cnnn1 | 81* | -27% | i | -7 | -12
O=C1c2ccccc2C(=O)c2c1ccc1c(=O)n(C3CCCCC3)[nH]c21 | u | 21µM* | i | u | -10
Cc1ccc(-n2nnnc2CNC(=O)c2ccc([N+](=O)[O-])o2)cc1C | 3 | u | i | u | 0
CC[C@@H](C)[C@@H](C(=O)N1CCN(C(=O)OC(C)(C)C)CC1)n1cc(CCCCNC(=O)OC(C)(C)C)nn1 | 5 | 21µM* | i | -15 | -14
CCOc1ccccc1NC(=O)Cn1c(=O)n(Cc2ccc(OC)cc2)c(=O)c2oc3ccccc3c21 | x | x | i | x | x
COCc1cc(C)nc2c1C(=O)NC(c1ccc(F)cc1)N2Cc1ccccc1 (stereo not drawn) | x | x | i | x | x
O=C(Nc1nnc(-c2cccnc2)o1)c1cccc([N+](=O)[O-])c1 | -4 | 18µM* | x | x | 2
CCN(CC)S(=O)(=O)N1CCC(C(=O)NC2CCCc3ccccc32)CC1 (stereo not drawn) | -1 | 16µM* | i | 2 | 8
COC(=O)c1cc(NC(=O)Cn2nc(-c3ccccc3)c3c(c2=O)CCCC3)cc(C(=O)OC)c1 | x | x | i | x | x
COC(=O)c1cc(C)[nH]c2c(C)cc3nc4ccccc4c3c12 | 16 | 18µM* | i | 4 | -14
COc1ccc(OC)c(NC(=O)C2CCCN(S(=O)(=O)c3ccc(-n4cnnn4)cc3)C2)c1 (stereo not drawn) | 26 | 26µM* | i | 3 | -10
COc1cccc2c1cc1c(=O)n(CC(=O)NCc3ccco3)nc(C)n12 | x | x | i | x | x
COc1ccccc1NC(=O)c1ccc([N+](=O)[O-])o1 | x | x | i | -96* | x
O=C(NCCc1ccccc1)C1COc2ccccc2O1 (stereo not drawn) | 21 | u | i | -12 | -9
CC(=O)c1cccc(NC(=S)NCc2ccccc2)c1 | u | -4% | i | -6 | 1
Cc1ccc(C(=O)Cn2ncsc2=N)cc1 | 5 | u | i | -1 | -4
CCn1c(-c2cc(-c3ccc(OC(C)C)cc3)nc3ccccc23)n[nH]c1=S | u | u | 35µM* | -16 | -3
c1ccc(-c2nnc(-c3c[nH]c4ccccc34)nc2-c2ccccc2)cc1 | 19 | 23µM* | i | -9 | -16
CCOC(=O)c1[nH]c2ccccc2c1NC(=O)c1ccc(Br)o1 | 27 | 23µM* | i | -6 | 3
CC(C)(C)c1ccc(/C=N/NC(=O)c2ccccn2)cc1 | 83* | u | i | -5 | 3
Cc1ccccc1Cn1c(CN2CCc3ccccc3C2)nc2c1c(=O)n(C)c(=O)n2C | 2 | 13µM* | i | -1 | -3
CCOC(=O)c1cnc2c(Cl)cc(Cl)cc2c1NCCOCCO | -2 | 18µM* | i | 5 | -8
CC1(C)C(=O)Nc2ccccc2N1C(=O)COC(=O)c1ccc(Cl)c(S(=O)(=O)NCc2ccccc2)c1 | 2 | 21µM* | i | -2 | -5
SMILES | TRPV1 ag | ELG1 repair inh | FUS yeast rescue | Giardia killer | TRPV1 PAM
COc1cccc(/C=N/NC(=O)c2nc(-c3ccccc3)cc(-c3ccccc3)n2)c1 | -4 | 7.3µM* | i | -11 | 0
CCOC(=O)c1cnc2ccccc2c1Nc1ccc(N2CCOCC2)cc1 | x | x | i | x | x
COc1ccc2[nH]c(=O)c(CN(Cc3cccs3)S(=O)(=O)c3cccc4nsnc34)cc2c1 | 1 | 1.3µM* | i | -24 | 4
C(=N\Nc1nc(Nc2ccccc2)nc(Nc2ccccc2)n1)/c1ccncc1 | 2 | 8% | i | 2 | -3
CC1(C)CC(N2CCCC2)=CC(=[N+]2CCCC2)C1 | -6 | -8% | i | -12 | -3
CCOC(=O)c1ccc(N2CCN(c3ccccc3F)CC2)c(NC(=O)Nc2cccc(OC)c2)c1 | 0 | 16µM* | i | 3 | 1
CCOC(=O)c1ccc(N2C(=O)c3n[nH]c(-c4ccco4)c3C2c2cccc([N+](=O)[O-])c2)cc1 (stereo not drawn) | 1 | 18µM* | x | 42 | 2
CSc1cccc(NC(=O)C(c2ccccc2)N2Cc3ccccc3C2=O)c1 (stereo not drawn) | x | x | i | x | x
CCN(CC)c1ccc2cc(-c3nc4ccccc4[nH]3)c(=O)oc2c1 | 152* | u | x | -108* | 26
COc1ccc(/C=C2\CCC(C3CCCC3)C2=O)c(OC)c1 (stereo not drawn) | 4 | u | i | -12 | 0
COc1cc(-c2noc(CCCC(=O)NC3CCCCC3)n2)cc(OC)c1OC | 0 | 5.2µM* | i | -5 | -3
CCCCC1=CC2=C(c3ccco3)C(=O)C(C)(OC(=O)c3ccc(OC)cc3)C(=O)C2=CN1Cc1ccc(OC)cc1 (stereo not drawn) | 7 | 2% | x | x | -27
O=C(N/N=C/c1cn(Cc2ccccc2)c2ccccc12)c1ccncc1 | 8 | 18µM* | i | -3 | -12
CC(=O)Oc1c(Br)cc(N(C(C)=O)S(=O)(=O)c2ccccc2)c2ccccc12 | 13 | 23µM* | i | 16 | -10
CCCS(=O)(=O)c1nc(S(=O)(=O)c2ccc(C)cc2)c(NCCCOC(C)C)s1 | x | x | i | x | x
CC1Cc2nc(SCC(=O)N3CCN(c4ccccc4)CC3)n(CCc3ccccc3)c(=O)c2S1 (stereo not drawn) | -8 | 15µM* | 14µM* | -7 | 8
Cc1cccc(NC(=O)C2CCN(S(=O)(=O)c3ccc(F)cc3)CC2)c1C | x | x | i | x | x
CC1CCN(C(=O)c2ccc([N+](=O)[O-])o2)CC1 | -1 | -13% | i | u | 2
Cc1cccc(CCN=c2c([N+](=O)[O-])nn(-c3ccccc3)n2O)c1 | 2 | -3% | i | -91* | -5
O=C(NCc1cccc(Cl)c1)c1c2c(nc3ccccc13)C(=O)N(C1CCCCC1)C2 | x | x | i | x | x
COc1ccc(CN(C(=O)CSc2nnc(-c3ccccc3C)o2)c2ccc(F)cc2)cc1 | u | u | i | -13 | 5
COc1cc(-c2nnc(CSc3nnc(Nc4ccc(Oc5ccccc5)cc4)s3)o2)cc(OC)c1OC | -2 | 7.3µM* | i | -4 | 9
COCCNc1nc(NCc2ccc(NC(C)=O)cc2)c2sc(-c3ccccc3)cc2n1 | x | x | i | x | x
CNC(=O)c1ccc(Nc2nc(-c3ccccc3)nc3ccccc23)cc1 | u | 15µM* | i | 17 | -15
CCCCCCC[C@@H](C/C=C/CCC(=O)N(C)C/C(=C/Cl)C/C(=C\C(=O)N1C[C@H](O)CC1=O)OC)OC | x | u | u | -11 | x
COc1ccc(-c2cc(C(=O)Nc3cccc(S(=O)(=O)NCc4ccco4)c3)c3ccccc3n2)cc1OC | 1 | 5.2µM* | u | 1 | 2
O=C(Cn1ncc2c3ccccc3n(Cc3cccc(Cl)c3)c2c1=O)NCc1cccs1 | x | x | i | x | x
